High-throughput results deposited in PubChem by The Scripps Research Institute Molecular Screening Center.
The list is not random: actives were taken first. Their share in the collection is about 4.1%.
ssDAF12 agonist – activates DAF-12 receptor from parasite S. stercoralis | HEK293 ssDAF-12/GRIP1 lit1-tk-luc reporter, luminescence; % of 3 µM dafachronic acid response | activation, % at 6.8 µM | hit rate 1% among 370,000 | AID 652126;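 active means activation above the mean over all tested compounds plus 3 SD, cut at about 0.9% in these data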;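 further: 0% = DMSO-only wells and 100% = 3 µM delta7-dafachronic acid wells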
hgDAF12 agonist – agonists of H. glycines DAF-12 nuclear receptor; HEK293 GAL4-hgDAF12 UAS-luciferase reporter, agonist luminescence; normalized to butyrate control; activation, % at 6.8 µM; hit rate 1.8% among 370,000; AID 687014;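 active means activation above a cutoff set at the mean of all screened compounds plus 3 SD, cut at about 10% in these data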;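 further: 0% = DMSO wells and 100% = sodium butyrate wells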
DAX1 inh-1 – inhibitors of human orphan nuclear receptor DAX1 (NR0B1); P51843; HEK293 Gal4-DAX1 luciferase reporter, luminescence; inhibition, % at 6.75 µM; hit rate 0.99% among 340,000; AID 504766;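 active means inhibition above the mean over all tested compounds plus 3 SD, cut at about 4.2% in these data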;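 further: 0% = DAX1-transfected cells with DMSO and 100% = empty-vector control cells with DMSO; inhibition shows as a rise in luminescence from relieved DAX1 repression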
Target sequence (P51843 207-470 limits assumed): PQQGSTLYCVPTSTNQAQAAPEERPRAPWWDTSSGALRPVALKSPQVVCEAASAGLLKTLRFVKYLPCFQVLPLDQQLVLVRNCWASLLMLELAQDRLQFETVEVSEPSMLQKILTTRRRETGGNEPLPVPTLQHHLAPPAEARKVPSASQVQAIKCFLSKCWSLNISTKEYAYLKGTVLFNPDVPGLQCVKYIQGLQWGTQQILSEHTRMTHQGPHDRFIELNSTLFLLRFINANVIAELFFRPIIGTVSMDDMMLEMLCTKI
DAX1 inh-2 – DAX1 (NR0B1) inhibition, primary screen; HEK293T StAR-luciferase reporter, SF-1/DAX-1 repression relief; inhibition, % at 6.8 µM; hit rate 1.1% among 370,000; AID 652010;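 active means inhibition above the mean over all tested compounds plus 3 SD, cut at about 3.6% in these data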;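 further: 0% = DAX-1 cells with DMSO and 100% = cells lacking DAX-1 with DMSO; higher inhibition means more luminescence from relief of DAX-1 repression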
hcDAF12 agonist – H. contortus DAF-12 activation, primary screen; hit rate 1.4% among 370,000; HEK293 hcDAF-12 lit1-tk-luc reporter, luminescence; 0% DMSO, 100% Δ7-dafachronic acid; activation, % at 6.8 µM;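 active means activation above the mean of all tested compounds plus 3 SD, cut at about 5.5% in these data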;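 further: 100% = response to 3 µM Δ7-dafachronic acid high control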
LXR ag – activates human LXR-beta, counter-screen for hcDAF-12 agonists. HEK293 Gal4-LXR tk-luc reporter, luminescence, 24 h; normalized: DMSO 0%, positive control 100%. shares compounds with hcDAF12 agonist. 3,400 tested, under 10 active. AID 743027. activation, % at 6.8 µM;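 active means mean percent activation of the reporter above a cutoff set as the average over tested compounds plus their standard deviation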
hcDAF12 ag – hcDAF-12 agonism, confirmation assay; shares compounds with hcDAF12 agonist; HEK293 hcDAF-12 lit1-tk-luc reporter, luminescence; % of Δ7-dafachronic acid response; activation, % at 6.8 µM; hit rate 61% among 3,400; AID 743032;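 active means mean activation across triplicate tests above the threshold derived from the earlier primary screen, cut at about 5.5% in these data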;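 further: 0% = DMSO only wells and 100% = 3 µM Δ7-dafachronic acid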
* = called active by the depositor; · = no result shown.

SMILES	ssDAF12 agonist	hgDAF12 agonist	DAX1 inh-1	DAX1 inh-2	hcDAF12 agonist	LXR ag	hcDAF12 ag
Cc1ccc2nc(Br)c3c(c2c1)OC(CBr)C3 (stereo not given)	-2.0	0.8	-0.6	0.0	7.4*	-0.2	0.0
NC(=O)NC(=O)COC(=O)/C=C/c1cccs1	-0.8	3.1	1.5	-0.2	-0.7	·	·
Cn1cc(/C=N\NC(=O)c2cccs2)c2ccccc21	-0.2	13.0*	6.1*	2.7	6.8*	0.8	4.3
Cc1ccc(S(=O)(=O)NC(=O)NCCCN2CCOCC2)cc1	-0.4	-0.2	3.4	-0.4	7.6*	-0.4	0.6
CCOc1cc(/C=C2\N=C(C)OC2=O)cc(Br)c1OCC(=O)OC	0.6	-0.9	-0.2	0.5	6.7*	0.0	1.7
CC(=O)N[C@H](Cc1c[nH]c2ccccc12)C(=O)O	-0.3	0.8	-0.7	-0.1	8.2*	-0.4	-0.3
CN(C)C(=O)NCCCC#Cc1ccccc1	-1.6	-2.1	·	-0.7	0.2	·	·
Cc1cc(C)cc(N(CC(=O)Nc2ccc(-c3nc4ccc(C)cc4s3)cc2)S(C)(=O)=O)c1	-0.8	9.7	-0.9	2.8	3.2	·	·
Cc1ccccc1NC(=O)CSc1nnc(Cc2ccccc2)c(=O)n1N	-1.1	-0.6	1.9	-0.4	-0.3	·	·
O=C(O)c1ccc2c(c1Nc1ccccc1)C(=O)c1ccccc1C2=O	0.5	-0.4	4.4*	0.4	7.5*	-0.3	2.8
Cc1cccc(C)c1NC(=O)C1(C)CSCC(=O)N1CCc1ccccc1F (stereo not given)	-1.0	-0.5	·	0.7	2.8	·	·
CCN=C1NC(c2ccccc2)C(C(=O)OC)=C(C)N1Cc1ccc(C(F)(F)F)cc1 (stereo not given)	-0.5	1.8	·	0.7	1.7	·	·
CCC(C)c1ccc(Nc2ncccc2C#N)cc1 (stereo not given)	-0.1	7.2	0.8	0.1	7.7*	0.6	8.6*
O=C(C1=C(O)C(=O)N(CCN2CCOCC2)C1c1cccc(F)c1)c1cc2ccccc2o1 (stereo not given)	0.4	1.1	-0.2	-0.3	8.3*	0.0	2.7
C[C@H]1[C@H](NC(=O)c2ccc(Cl)cc2)CC[C@@]23CCCN2C(=O)CCC[C@@H]13	-1.7	-2.2	·	·	-0.4	·	·
COc1ccc(N2CCN(C(=O)c3ccc4nc(N5CCCCC5)sc4c3)CC2)cc1	0.2	8.0	3.7	2.8	1.0	·	·
O=c1cc(/C=C/c2ccccc2)oc2ccccc12	1.6*	12.2*	0.6	3.7*	6.9*	1.4	9.4*
COc1ccc(-c2cc(C(=O)OCC(=O)NC3CC3)c3ccccc3n2)cc1	-1.1	1.9	-0.1	-1.3	-0.9	·	·
O=C(OCc1cn(Cc2cccc(Cl)c2)nn1)N1CCOCC1	-0.3	3.7	·	-0.8	-0.4	·	·
CCOC(=O)N1CCN(C(=O)CSc2nc3c([nH]c4ccccc43)c(=O)n2CC)CC1	-0.4	0.9	0.0	-5.4	8.3*	-0.3	1.3
COc1ccc(Nc2nnc(SCC(=O)c3cc4ccccc4o3)s2)cc1	2.0*	5.6	4.1	2.2	10.0*	0.0	5.2
CCCCN1C(=O)N2Cc3ccccc3C2CS1(=O)=O (stereo not given)	0.3	6.0	·	1.1	1.1	·	·
O=C(Nc1ccncc1)Nc1cccc(Cl)c1Cl	-0.5	0.2	-0.6	-2.5	-3.0	·	·
Oc1ccc(Cl)cc1-c1cc(-c2ccco2)[nH]n1	-0.4	9.1	0.5	0.6	7.6*	-0.1	3.1
CCOC(=O)C1=C(C)NC2=C(C(=O)CCC2)C1c1coc2ccccc2c1=O (stereo not given)	-0.8	4.8	0.2	-0.1	6.8*	-0.2	4.5
Cn1cccc1C(=O)C(=O)Nc1cccc(Cl)c1Cl	0.1	5.8	1.4	1.4	6.6*	0.9	12.5*
O=C(NC1CC1)c1sc2cc(F)ccc2c1Cl	-0.9	2.5	1.0	1.8	0.6	·	·
